From the supplement of paper PMC6555819

Key:
Assay in all cases: PBM binding z-score (relative to random genomic background probes); higher = stronger binding; sequences stand for … in GC…GCGATTGACAGCGTAGAATGAAGG
[1] = test system: PPARg:RXRa DBDmut IVT, anti-RXR (DBD mutation: RXRa K156A/R161A, NR concentration 270 nM, RXRa partner concentration 90 nM)
Method in brief: (§1)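 Binding z-scores take random background probes as their reference. They come from custom Agilent 4×180K protein-binding microarrays incubated 1 h with ligand-free nuclear receptor dimers, with antibodies against each partner (one per run) detecting binding. Scanned fluorescence was regression-normalized.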

[2] = test system: PPARg:RXRa IVT, anti-PPARg (NR concentration 270 nM, RXRa partner concentration 90 nM)
Method in brief: as §1

[3] = test system: PPARg DBDmut:RXRa IVT, anti-PPARg (DBD mutation: PPARg1 K132A/R137A, NR concentration 270 nM, RXRa partner concentration 90 nM)
Method in brief: as §1

[4] = test system: PPARg DBDmut IVT, anti-PPARg (DBD mutation: PPARg1 K132A/R137A, NR concentration 270 nM)
Method in brief: as §1

[5] = test system: PPARg homodimer (NR concentration 180 nM)
Method in brief: as §1

[6] = test system: PXR:RXRa (NR concentration 270 nM, RXRa partner concentration 90 nM)
Method in brief: as §1

[7] = test system: PXR homodimer (NR concentration 270 nM)
Method in brief: as §1

[8] = test system: RARa:RXR (NR concentration 270 nM, RXRa partner concentration 90 nM)
Method in brief: as §1

[9] = test system: RARa homodimer (NR concentration 270 nM)
Method in brief: as §1

[10] = test system: RARb:RXRa (NR concentration 270 nM, RXRa partner concentration 90 nM)
Method in brief: as §1

ATGTGTAGGTTAAGGGTCATTCAGGTTGGTTCGC
PBM binding z-score [1]: 3.87
PBM binding z-score [2]: 5.47
PBM binding z-score [3]: 1.46
PBM binding z-score [4]: 1.87
PBM binding z-score [5]: 4.52
PBM binding z-score [6]: 5.44
PBM binding z-score [7]: 4.53
PBM binding z-score [8]: 6.37
PBM binding z-score [9]: 3.77
PBM binding z-score [10]: 3.91

CTAACTAGGTCATCCAGGACAGTGAATACATTGA
PBM binding z-score [1]: 8.55
PBM binding z-score [2]: 8.68
PBM binding z-score [3]: 3.4
PBM binding z-score [4]: 1.83
PBM binding z-score [5]: 2.45
PBM binding z-score [6]: 2.07
PBM binding z-score [7]: 1.37
PBM binding z-score [8]: 2.83
PBM binding z-score [9]: 0.768
PBM binding z-score [10]: 3.88

TGAATGAGGTTGAAGATCAGGGAACGTGGCGTCG
PBM binding z-score [1]: -0.653
PBM binding z-score [2]: 0.294
PBM binding z-score [3]: 0.451
PBM binding z-score [4]: 0.38
PBM binding z-score [5]: -0.432
PBM binding z-score [6]: -0.193
PBM binding z-score [7]: -0.315
PBM binding z-score [8]: 0.257
PBM binding z-score [9]: -0.208
PBM binding z-score [10]: 0.206

TCTTTTAGTTGAAGGGCAACCGACGAGTCCGTTT
PBM binding z-score [1]: 2.2
PBM binding z-score [2]: 0.777
PBM binding z-score [3]: 2.36
PBM binding z-score [4]: 1.84
PBM binding z-score [5]: 0.00638
PBM binding z-score [6]: 0.764
PBM binding z-score [7]: 0.475
PBM binding z-score [8]: 0.383
PBM binding z-score [9]: 0.199
PBM binding z-score [10]: 1.65

TCTTGTAGATCAACAGGAGGTTACGAAAGATCGA
PBM binding z-score [1]: 1.67
PBM binding z-score [2]: 1.04
PBM binding z-score [3]: 0.791
PBM binding z-score [4]: 0.725
PBM binding z-score [5]: 0.494
PBM binding z-score [6]: 0.945
PBM binding z-score [7]: 0.0297
PBM binding z-score [8]: 1.38
PBM binding z-score [9]: -0.191
PBM binding z-score [10]: 0.551

ATCTCTAGGTAACGTTCAGTGAAAGATCGATAGA
PBM binding z-score [1]: 3.29
PBM binding z-score [2]: 2.87
PBM binding z-score [3]: 1.78
PBM binding z-score [4]: 1.73
PBM binding z-score [5]: 0.504
PBM binding z-score [6]: 0.0439
PBM binding z-score [7]: 0.0107
PBM binding z-score [8]: 0.445
PBM binding z-score [9]: 0.865
PBM binding z-score [10]: 0.556

ACAGACACGTGATGAAGGTAACTCAGGCTATCAT
PBM binding z-score [1]: -0.318
PBM binding z-score [2]: -0.0146
PBM binding z-score [3]: 0.501
PBM binding z-score [4]: 0.226
PBM binding z-score [5]: 0.142
PBM binding z-score [6]: -0.0986
PBM binding z-score [7]: 0.0203
PBM binding z-score [8]: 0.352
PBM binding z-score [9]: 0.63
PBM binding z-score [10]: -0.138

GCTAGCAGGCCATTTGGGTCACACAATGACGGGC
PBM binding z-score [1]: 2
PBM binding z-score [2]: 2.63
PBM binding z-score [3]: -0.238
PBM binding z-score [4]: -0.979
PBM binding z-score [5]: 0.139
PBM binding z-score [6]: 0.906
PBM binding z-score [7]: 0.00293
PBM binding z-score [8]: 1.05
PBM binding z-score [9]: -0.205
PBM binding z-score [10]: 1.61

ACAGAGAGGTGAGTGAAGGTAACTCAGCTGGACG
PBM binding z-score [1]: 1.71
PBM binding z-score [2]: 1.65
PBM binding z-score [3]: 0.674
PBM binding z-score [4]: -0.716
PBM binding z-score [5]: 0.508
PBM binding z-score [6]: 0.337
PBM binding z-score [7]: 0.0847
PBM binding z-score [8]: 0.565
PBM binding z-score [9]: 0.175
PBM binding z-score [10]: 1.48

TCGAGTAGGTTAGGGGCAATCAGAATGGCGTCGA
PBM binding z-score [1]: 2.08
PBM binding z-score [2]: 1.37
PBM binding z-score [3]: -0.745
PBM binding z-score [4]: -0.163
PBM binding z-score [5]: 1.06
PBM binding z-score [6]: 0.437
PBM binding z-score [7]: 0.0887
PBM binding z-score [8]: 0.347
PBM binding z-score [9]: -0.176
PBM binding z-score [10]: 1.19

CGTCAAAGTTCAACTAAGGTAAAGTAAAGCACGC
PBM binding z-score [1]: 0.496
PBM binding z-score [2]: 2.11
PBM binding z-score [3]: 0.89
PBM binding z-score [4]: 1.16
PBM binding z-score [5]: 3.47
PBM binding z-score [6]: 5.32
PBM binding z-score [7]: 2.92
PBM binding z-score [8]: 4.16
PBM binding z-score [9]: 2.06
PBM binding z-score [10]: 5.39

CAAACTACGTCAAGAGGTCAAAGTCCGCTTCCCG
PBM binding z-score [1]: 1.03
PBM binding z-score [2]: 2.44
PBM binding z-score [3]: 1.05
PBM binding z-score [4]: 0.608
PBM binding z-score [5]: 3.36
PBM binding z-score [6]: 5.8
PBM binding z-score [7]: 3.22
PBM binding z-score [8]: 6.09
PBM binding z-score [9]: 1.56
PBM binding z-score [10]: 4.01

CCTGCTAGGTCATGGACAGCTAATCTACAGTATG
PBM binding z-score [1]: 4.72
PBM binding z-score [2]: 3.72
PBM binding z-score [3]: 0.434
PBM binding z-score [4]: 0.0292
PBM binding z-score [5]: 0.812
PBM binding z-score [6]: 1.4
PBM binding z-score [7]: -0.443
PBM binding z-score [8]: 2.53
PBM binding z-score [9]: 0.184
PBM binding z-score [10]: 3.84

TCGAGAAGGTTAGTCGGGGCATTCAGCCAACATA
PBM binding z-score [1]: 1.32
PBM binding z-score [2]: 0.682
PBM binding z-score [3]: -0.513
PBM binding z-score [4]: -0.49
PBM binding z-score [5]: 0.545
PBM binding z-score [6]: 0.807
PBM binding z-score [7]: 0.434
PBM binding z-score [8]: 0.664
PBM binding z-score [9]: -0.434
PBM binding z-score [10]: 1.36

ATATGTAGGTTCAGGGTCATTCAGGTTGGTTCGC
PBM binding z-score [1]: 3.41
PBM binding z-score [2]: 4.69
PBM binding z-score [3]: 1.38
PBM binding z-score [4]: 1.25
PBM binding z-score [5]: 3.72
PBM binding z-score [6]: 5.44
PBM binding z-score [7]: 5.1
PBM binding z-score [8]: 5.15
PBM binding z-score [9]: 2.39
PBM binding z-score [10]: 3.41

TCTTCTAGATCAAGCAGGTTAAGAAAGCCTGAGT
PBM binding z-score [1]: 1.76
PBM binding z-score [2]: 0.683
PBM binding z-score [3]: 0.767
PBM binding z-score [4]: 0.698
PBM binding z-score [5]: 0.504
PBM binding z-score [6]: 0.69
PBM binding z-score [7]: 0.108
PBM binding z-score [8]: 0.523
PBM binding z-score [9]: -0.00815
PBM binding z-score [10]: 0.276

AGTCAAAGTTCACTACGTAACGTAAGATTCAGCT
PBM binding z-score [1]: 0.373
PBM binding z-score [2]: 1.98
PBM binding z-score [3]: 1.52
PBM binding z-score [4]: 1.04
PBM binding z-score [5]: 1.69
PBM binding z-score [6]: 3.72
PBM binding z-score [7]: 2.5
PBM binding z-score [8]: 2.71
PBM binding z-score [9]: 1.15
PBM binding z-score [10]: 4.47

CCGCCTGGGGCAGAAAGGTTACCATACCATCCGG
PBM binding z-score [1]: -0.75
PBM binding z-score [2]: -0.444
PBM binding z-score [3]: -1.12
PBM binding z-score [4]: -1.51
PBM binding z-score [5]: 0.297
PBM binding z-score [6]: 0.861
PBM binding z-score [7]: -0.276
PBM binding z-score [8]: 1.49
PBM binding z-score [9]: -0.241
PBM binding z-score [10]: 1.83

CCTTACGGGTCACGAAGTTATAGCACGACGAGCG
PBM binding z-score [1]: 3.76
PBM binding z-score [2]: 4.76
PBM binding z-score [3]: 0.631
PBM binding z-score [4]: -0.0727
PBM binding z-score [5]: 1.89
PBM binding z-score [6]: 3.31
PBM binding z-score [7]: -0.0842
PBM binding z-score [8]: 3.86
PBM binding z-score [9]: 0.765
PBM binding z-score [10]: 4.51

TCTCGGACGACACGAAAGGTCAGAGCTCGACATC
PBM binding z-score [1]: 1.5
PBM binding z-score [2]: 1.09
PBM binding z-score [3]: -0.234
PBM binding z-score [4]: 0.0466
PBM binding z-score [5]: 3.29
PBM binding z-score [6]: 3.8
PBM binding z-score [7]: 0.286
PBM binding z-score [8]: 4.66
PBM binding z-score [9]: 2.43
PBM binding z-score [10]: 3.86

CCGACTGGGGCAAAGTTTACCATACTCAGTACGA
PBM binding z-score [1]: 4.45
PBM binding z-score [2]: 4.71
PBM binding z-score [3]: -0.8
PBM binding z-score [4]: -0.571
PBM binding z-score [5]: 0.875
PBM binding z-score [6]: 0.182
PBM binding z-score [7]: 0.0528
PBM binding z-score [8]: 0.465
PBM binding z-score [9]: -0.24
PBM binding z-score [10]: 1.41

ATAGAAAGGTCGACGAGGTGAGTATACACCGTTT
PBM binding z-score [1]: 0.284
PBM binding z-score [2]: 1.82
PBM binding z-score [3]: 1.11
PBM binding z-score [4]: 0.417
PBM binding z-score [5]: 1.76
PBM binding z-score [6]: 2.87
PBM binding z-score [7]: 0.566
PBM binding z-score [8]: 3.6
PBM binding z-score [9]: 0.784
PBM binding z-score [10]: 3.72

TCTGCTAGGTCAGATGGTCAGCTAACGAGCTGCC
PBM binding z-score [1]: 2.66
PBM binding z-score [2]: 2.86
PBM binding z-score [3]: 0.906
PBM binding z-score [4]: -0.32
PBM binding z-score [5]: 0.276
PBM binding z-score [6]: 0.315
PBM binding z-score [7]: -0.95
PBM binding z-score [8]: 1.22
PBM binding z-score [9]: -1.27
PBM binding z-score [10]: 3.32

CCTTACGGGTCACGATGTTATAGCACGACGAGCG
PBM binding z-score [1]: 3.85
PBM binding z-score [2]: 4.86
PBM binding z-score [3]: 0.952
PBM binding z-score [4]: 0.0806
PBM binding z-score [5]: 2.01
PBM binding z-score [6]: 3.41
PBM binding z-score [7]: 0.295
PBM binding z-score [8]: 4.22
PBM binding z-score [9]: 0.866
PBM binding z-score [10]: 4.39
